# In paper PMC4552634, “A New Set of Chemical Starting Points with Plasmodium falciparum Transmission-Blocking Potential for Antimalarial Drug Discovery” (PLoS ONE, 2015):
# About 3,200 (25%) of roughly 13,000 compounds showed an effect of 50% or more. The list shows a part of the results.
# Test system: P. falciparum stage V gametocytes
# Design: BacTiter-Glo ATP luminescence viability of purified stage V gametocytes in 384-well plates, per cent inhibition versus DMSO
# Conditions: 48 h, 5 µM; inhibitor
row,SMILES,% Inhibition
1,COc1ccc(CNCCCCCCNCc2ccc(OC)c3ccccc23)c2ccccc12 [TCMDC-137631],111.4%
2,O=C(NCCCCN1CCC(c2c[nH]c3ccccc23)CC1)c1ccc(-c2ccc(C(F)(F)F)cc2)cc1 [TCMDC-138631],87.17%
3,O=C(O[C@@H]1CN[C@H](C#Cc2cc3ncnc(Nc4ccc5c(cnn5Cc5cccc(F)c5)c4)c3s2)C1)N1CCCC1 [TCMDC-135355],-4.612%
4,Cc1cc(O)c(CN(C)Cc2ccc3c(c2)OCO3)cc1C(C)C [TCMDC-124881],27%
5,O=c1cc(NCCC(CNCc2cc3ccccc3o2)NCc2cc(Br)cc(Br)c2)[nH]c2ccccc12 (centres unmarked) [TCMDC-140345],70.19%
6,COc1ccc(CNC(=O)NC2CCN(c3ccnc(Nc4ccc(OC)cc4)n3)C2)cc1 (stereo not drawn) [TCMDC-133607],11.17%
7,CCOC(=O)c1ccc(N2CCN(c3cc(C)ccc3C)CC2)c(NC(=O)Nc2ccc(Cl)c(Cl)c2)c1 [TCMDC-123849],0.9649%
8,C=CCn1c(Sc2ccc(C#N)c([N+](=O)[O-])c2)nnc1-c1cccc(Cl)c1 [TCMDC-135595],80.55%
9,CCCC(=O)NC(NC(=S)Nc1ccc([N+](=O)[O-])cc1)C(Cl)(Cl)Cl (centres unmarked) [TCMDC-125817],27.07%
10,CS(=O)(=O)Nc1ccc2[nH]cc(C3CC4CCC(C3)N4CC3CCC(NC(=O)/C=C/c4ccc(Cl)c(Cl)c4)CC3)c2c1 (centres unmarked) [TCMDC-139807],14.27%
11,N=C(N)c1ccc2nc(SCc3ccccc3)[nH]c2c1 [TCMDC-131872],24.07%
12,COc1ccc(NC(=O)[C@H](CC(C)C)Nc2cc(C)nc(NCCc3ccccc3)n2)cc1 [TCMDC-134778],31.74%
13,NC(=O)c1ccc(NC(=O)CN(Cc2ccc(Cl)cc2)S(=O)(=O)c2ccccc2)cc1 [TCMDC-124454],35.94%
14,Cc1cccc2[nH]c(-c3ccc(-c4ccc(NC(=O)Nc5ccc(Cl)c(Cl)c5)cc4)cc3)nc12 [TCMDC-133281],-29.93%
15,COc1cc(F)c2nccc([C@@H](O)CN3CCC(NC(=O)OCc4ccccc4)C(F)C3)c2c1 (some centres unmarked) [TCMDC-141734],-30.04%
16,COc1ccc2nccc([C@@H](O)CN3CCC(NCc4cc5cccc(OCc6ccccc6)c5[nH]4)CC3)c2c1 [TCMDC-141117],10.73%
17,CCN(CC)CCNc1ccc(Nc2ccnc3cc4ccccc4cc23)cc1 [TCMDC-123498],93.37%
18,COc1ccc(-c2ccc(NC(=O)c3cccc(Cl)c3)cc2)cc1CN1CCCC1 [TCMDC-132525],40.62%
19,CCCCC(=O)Nc1ccc(Nc2nc(C)cc(N3CCCC3)n2)cc1 [TCMDC-124717],46.79%
20,Cc1nc(N)nc(N)c1-c1ccc(Cl)c(Cl)c1 [TCMDC-123931],6.997%
21,CC(C)(C)C1CC(=O)CC2C(=O)N(c3ccc(Br)cc3)C(=O)C21 (stereo not drawn) [TCMDC-139130],-4.164%
22,N[C@@H](Cc1ccc(O)cc1)C(=O)NC(c1ccccc1)c1c(O)ccc2ccccc12 (some centres unmarked) [TCMDC-141232],9.479%
23,COC(=O)c1cccc(OCCNC2CCN(C[C@H](O)c3ccnc4ccc(OC)cc34)CC2)c1 [TCMDC-140710],-10.21%
24,COc1ccc2nccc([C@@H](O)CN3CCC(NCc4nc5ccccc5s4)CC3)c2c1 [TCMDC-140790],-20.83%
25,CC(=O)Nc1ccc(S(=O)(=O)Nc2c(C)cc(Cc3cnc(N)nc3N)cc2C)cc1 [TCMDC-137632],-8.406%

row,SMILES,% Inhibition
1,O=S(=O)(NCCN1CCCC1)c1ccc(-c2cccc(CNCc3ccccc3)c2)s1 [TCMDC-132216],86.1%
2,Cc1cc(Nc2cccc(C(F)(F)F)c2)nc(N)n1 [TCMDC-124264],7.363%
3,CCCC(C)Nc1nc(C)cc(N[C@@H](Cc2ccccc2)C(=O)NCCc2ccccc2)n1 (some centres unmarked) [TCMDC-134766],6.892%
4,COc1ccc(CCN2CCC(Nc3nc4ccccc4n3CCc3ccc(OC)cc3)CC2)cc1 [TCMDC-123918],9.396%
5,Cn1c(/C=C/C(=O)NC2CCC(CCN3CCc4ccc(C#N)cc4CC3)CC2)cc2ccccc21 (centres unmarked) [TCMDC-139683],-68.7%
6,O=[N+]([O-])c1ccc(NC(=NC2CCCc3ccccc32)Nc2ccccc2Br)c(O)c1 (centres unmarked) [TCMDC-139983],-2.666%
7,Cc1[nH]c2ccc(C#N)cc2c(=O)c1Br [TCMDC-135219],27.39%
8,Cc1ccccc1C1CCN(C2CCC(NC(=O)/C=C/c3cccc(Cl)c3F)CC2)CC1 (centres unmarked) [TCMDC-133513],-35.56%
9,CCc1nc2nc(C)cc(Nc3ccc(F)c(Cl)c3)n2n1 [TCMDC-124770],1.315%
10,Cc1ccc2[nH]c3c(NCCCN(C)C)ncnc3c2c1 [TCMDC-124580],4.888%
11,CN1C(C)(C)CC(NC(=O)c2ccc(-c3nc4ccc(Cl)cc4[nH]3)cc2)CC1(C)C [TCMDC-139262],-8.23%
12,CN1CCN(CCCNCc2ccc(Nc3nccc(Nc4ccc(Oc5ccccc5)cc4)n3)cc2)CC1 [TCMDC-138621],88.79%
13,COc1cccc(-c2nn(C)c3sc(C(=O)Nc4cccnc4)cc23)c1 [TCMDC-123584],-55.35%
14,Cc1c(S(=O)(=O)Nc2cccc(CCN3CCCCC3CCN3CCCC3)c2)sc2ccc(Cl)cc12 (centres unmarked) [TCMDC-134097],7.809%
15,COc1ccc2[nH]cc(C3CCN(Cc4ccc(NC(=O)c5ccc(-c6ccccc6)cc5)cc4)CC3)c2c1 [TCMDC-139069],7.748%
16,Cc1c(CNCCCNc2nc3ccccc3[nH]2)[nH]c2cc(Cl)cc(Cl)c12 [TCMDC-139964],2.559%
17,O=C(/C=C/c1ccc(Cl)c(Cl)c1)NCCCCCCN1CCN(C(=O)Nc2cc(F)cc(F)c2)CC1 [TCMDC-135832],-49.78%
18,CCN(CC)CCCC(C)Nc1c2cc(OC)ccc2nc2cc(Cl)c([N+](=O)[O-])cc12 (centres unmarked) [TCMDC-138329],-1.262%
19,COC(=O)c1ccc(OCC(C)NCC(O)c2cccc(C(F)(F)F)c2)cc1 (centres unmarked) [TCMDC-131464],25.27%
20,N#Cc1ccc2c(c1)CN(C1CCC(NC(=O)C3=Cc4cc(Cl)ccc4OC3)CC1)CCC2 (stereo not drawn) [TCMDC-133501],-19.21%
21,COc1ccc2nc(C)cc(NCc3ccc4ccccc4c3)c2c1.Cl [TCMDC-138977],6.085%
22,CCCc1cc(NC2CCN(C)CC2)nc(Nc2ccc(F)cc2)n1 [TCMDC-134004],57.16%
23,Oc1ccc(Cl)cc1CN1CCCC(COC(c2ccc(F)cc2)c2ccc(F)cc2)C1 (centres unmarked) [TCMDC-136034],8.672%
24,CCOCCCNc1sc(S(=O)(=O)c2ccccc2)nc1S(=O)(=O)c1ccc(C)cc1 [TCMDC-124750],20.27%
25,O=C(Nc1ccccc1O)c1ccc(Oc2cccc(C(=O)Nc3ccccc3O)c2)cc1 [TCMDC-125220],-89.02%

row,SMILES,% Inhibition
1,CCNc1cc(C(=O)N[C@@H](Cc2ccccc2)[C@H](O)CNC2CCCCC2)cc(N2CCCCS2(=O)=O)c1 [TCMDC-134676],26.1%
2,O=C(c1ccc2ccccc2n1)N1CCCc2cc(Br)ccc21 [TCMDC-134838],-4.614%
3,CC1CN(Cc2ccccc2)CCN1c1ccc(NC(=O)c2cccs2)cc1 (centres unmarked) [TCMDC-135005],31.52%
4,CCCCCN1CCC(NS(=O)(=O)c2cccc(C(=O)Nc3ccc(Cl)cc3)c2)CC1 [TCMDC-132806],32.08%
5,CS(=O)(=O)c1ccc(CNCc2ccc(-c3cccc(-c4nc5ccc(C(F)(F)F)cc5[nH]4)c3)cc2)cc1 [TCMDC-132897],17.9%
6,CS(=O)(=O)c1ccc(CCNCc2ccc(-c3ccc(CN(C(=O)c4ccc(Cl)nc4)C4CCN(Cc5ccccc5)CC4)cc3)nc2)cc1 [TCMDC-141519],96.79%
7,O=C(CCc1cccnc1)Nc1cccc(-c2ccc(-c3nc4cc(C(F)(F)F)ccc4[nH]3)s2)c1 [TCMDC-132147],0.1764%
8,O=C(Nc1cccc(-c2ccc(-c3nc4ccc(C(F)(F)F)cc4[nH]3)cc2)c1)c1csnn1 [TCMDC-136905],5.589%
9,CN(C)CCCNCc1cn(S(=O)(=O)c2ccccc2Cl)c2ccccc12 [TCMDC-136302],105.4%
10,Cc1nc(-c2cccc3c(NC(=O)N4CCc5cc6nccc(N7CCN(C)CC7)c6cc54)cccc23)no1 [TCMDC-139370],-51.93%
11,CCNc1cc(C(=O)N[C@@H](Cc2ccccc2Cl)[C@H](O)CNC(C)CCCC(C)C)cc(N2CCCCS2(=O)=O)c1 (stereo partly drawn) [TCMDC-135224],92.78%
12,O=C(Cc1ccccc1)NC(c1ccco1)c1cc(Cl)c2cccnc2c1O (centres unmarked) [TCMDC-125561],-24.24%
13,c1ncc(CCNc2nc(Nc3ccc4c(c3)OCO4)nc(NC3CCCC3)n2)[nH]1 [TCMDC-139739],13.1%
14,O=C(Nc1ccc(OC(F)(F)F)cc1)Nc1ccc([N+](=O)[O-])cc1 [TCMDC-123714],-87.78%
15,COc1ccc(-c2nc(-c3ccc([N+](=O)[O-])cc3)no2)cc1OC [TCMDC-125731],16.37%
16,CCN(CC)CCNc1nccc(N(C)c2ccc(NC(=O)Nc3cc(C(F)(F)F)ccc3F)cc2)n1 [TCMDC-141632],74.5%
17,COc1cccc(CC(=O)N2CCC(n3c(C)nc4ccc(F)cc43)CC2)c1 [TCMDC-124792],80.7%
18,O=C(Nc1ccc(-c2ccccc2)cc1)Nc1ccc2c(c1)CCNCC2 [TCMDC-133729],60.87%
19,S=C(NN=Cc1ccccn1)Nc1ccc(Cl)c(Cl)c1 [TCMDC-125522],102.5%
20,Cc1cccc2c3c([nH]c12)C1(CCN(Cc2ccccc2)CC1)NC(C(=O)NCc1ccccc1)C3 (stereo not drawn) [TCMDC-141244],-26.21%
21,O=C1CC(C(=O)Nc2cccc(-c3cccc(-c4nc5ccccc5[nH]4)c3)c2)c2ccccc2N1 (stereo not drawn) [TCMDC-137096],26.75%
22,COc1cc(C(=O)Nc2nc3ccccc3[nH]2)ccc1OCC(=O)Nc1cccc(C(F)(F)F)c1 [TCMDC-125460],11.63%
23,O=C(CSc1nc2ccccc2c(=O)n1CC1CCCO1)Nc1cc(C(F)(F)F)ccc1Cl (centres unmarked) [TCMDC-123732],-97.98%
24,CCN(CC)CCN(Cc1ccc(-c2ccc(C(F)(F)F)cc2)cc1)C(=O)Cn1c(CCc2ccc(F)cc2)nc(=O)c2ccccc21 [TCMDC-140943],79.23%
